VP16 counter: inhibits Gal4-VP16 luciferase reporter, ROR gamma counter-screen; Drosophila S2 Gal4-VP16 UAS-luciferase, luminescence, 20 h; Potency, µM (doses to about 53.6 µM), usual class: inhibitors; actives 3.5% (n = 310,000);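 note: Gal4-VP16 expression switched on by copper sulfate through the metallothionein promoter; nearly all actives have a fitted effect of over 50% in size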
Giardia killer: kills Giardia lamblia; activity change, % at 7.66 µM, hits read low; Giardia lamblia trophozoite viability; actives 0.15% (n = 340,000); in the data active = activity change below about -80%; inconclusive = between about -30% and that limit;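 note: parasites exposed to compound for two days anaerobically before the ATP read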
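Giardia trophozoites, 100 cells per well, were exposed to compounds for 48 hrs at 37 deg C under anaerobic conditions; viability was then read as ATP content by bioluminescence after 15-30 min at room temperature.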
RORgamma inh: blocks mouse ROR gamma transcriptional activity | AID 2551 | actives 5.4% (n = 310,000) | Potency, µM (highest dose often 53.6 µM), hits mostly inhibitors | P51450 | Drosophila S2 Gal4-RORgamma UAS-luciferase reporter, 20 h; note: nearly all actives have a fitted effect of over 60% in size
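Schneider cells (Drosophila), stable Gal4 DBD–ROR gamma + UAS-luc; 1 hr cmpd preincubation; Cu2+ induction 700 uM final; 20 hr ambient; luminescence.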
a7 integrin act: integrin-mediated muscular dystrophy alleviation activation | Potency, µM (titrated, usually from 38.3 µM), actives largely listed as activators | actives 0.064% (n = 350,000) | alpha7betagal myoblasts, beta-gal FDG fluorescence, 48 h; note: nearly all actives have a fitted effect of over 60% in size
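alpha7betagal+/- myoblasts (passage 13, 250/well) treated 48 h at 37C with compounds at 1:260 dilution of DMSO stock. Lysed, then beta-galactosidase activity read as FDG fluorescence (ex 480/em 540) after 30 min, with pre-read for autofluorescence.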
ERG-DNA inh: inhibitors of human ERG Ets domain-DNA interaction. P11308. fluorescence polarization, His-ERG Ets domain / labelled DNA. Potency, µM (top dose mostly 76.9 µM), usual class: inhibitors. actives 0.028% (n = 370,000). AID 624246; active = well fitted inhibition curve with a large enough effect in the polarisation, with a control signal flat; inconclusive = small, poorly fitted or top-dose-only effect, or effect the other way, or a change in a side signal; inactive = no such curve, though single readings can be large or run the other way; the % refers to the polarisation;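 note: polarization taken with two DNA probes labelled with fluorescein and Texas red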
Target sequence (P11308 whole entry, looked up, the tested form may be a part): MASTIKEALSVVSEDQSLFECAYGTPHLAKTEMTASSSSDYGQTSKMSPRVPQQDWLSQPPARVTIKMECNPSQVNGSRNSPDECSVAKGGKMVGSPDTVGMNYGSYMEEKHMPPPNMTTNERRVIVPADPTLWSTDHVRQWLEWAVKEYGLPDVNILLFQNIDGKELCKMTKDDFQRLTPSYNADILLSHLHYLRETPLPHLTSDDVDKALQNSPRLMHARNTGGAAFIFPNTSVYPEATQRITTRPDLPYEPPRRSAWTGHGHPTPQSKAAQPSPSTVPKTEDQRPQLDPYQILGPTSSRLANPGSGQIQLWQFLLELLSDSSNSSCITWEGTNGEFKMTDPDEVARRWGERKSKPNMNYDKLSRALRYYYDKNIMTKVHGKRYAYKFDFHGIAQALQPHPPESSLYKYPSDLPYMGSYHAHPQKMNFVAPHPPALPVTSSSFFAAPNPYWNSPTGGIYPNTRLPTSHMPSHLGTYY
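His-tagged ERG Ets domain (1 uM in the protein solution; 300mM KCl, 50mM Tris-HCl, 1mM EDTA, 1mM DTT, pH 7.5) received compound, then a probe mix of 5 nM fluorescein-DNA and 100nM Texas-615-DNA. Fluorescence polarization was read for both dyes.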
Large screens that a line does not name were inactive. The entries come from a sample that favours hits as a whole. Unless noted, calls come from the whole dose curve; as a rule, active = well fitted curve in the direction sought with a large enough effect; inconclusive = small, poorly fitted or top-dose-only effect, or another doubt; inactive = no such curve, though single readings can be large; an effect the other way counts as inactive or inconclusive.

C=CCn1c(CCSCc2ccccc2)n[nH]c1=S	VP16 counter inconclusive, RORgamma inh 4µM
CCOC(=O)c1cnn(C)c1NC(=O)c1ccc([N+](=O)[O-])cc1	none
COc1ccc(N2CCN(C(=O)c3sc4ncn(CC(=O)N5CCCCC5C)c(=O)c4c3C)CC2)cc1 (centres undefined)	VP16 counter 22µM
COc1ccc(C(=O)Nc2ccccc2C(=O)N/N=C/c2ccccn2)cc1OC	VP16 counter 3.2µM, RORgamma inh 1.3µM
CCCNC(=S)Nc1ccccc1	VP16 counter inconclusive, RORgamma inh 10µM
CC(=O)c1ccc(N2CCN(C(=O)CCCn3c(=S)[nH]c4cc5c(cc4c3=O)OCO5)CC2)cc1	VP16 counter inconclusive, RORgamma inh 11µM
C=CCn1c(C2CCCCC2)n[nH]c1=S	VP16 counter inconclusive, RORgamma inh 3.98µM
CCc1ccc(O)c(N=Cc2cccc(C)c2O)c1	VP16 counter inconclusive, RORgamma inh 11µM
COc1ccc(CNc2nc(-c3ccccc3CN(C)C)nc3ccccc23)c(OC)c1	VP16 counter inconclusive, RORgamma inh 13µM (no result: Giardia killer, a7 integrin act, ERG-DNA inh)
O=C(N/N=C/c1ccccn1)c1cccs1	VP16 counter inconclusive, RORgamma inh 7.1µM
Cn1c(-c2sccc2OCc2ccc(Cl)cc2Cl)n[nH]c1=S	VP16 counter 7.08µM, RORgamma inh 2.82µM
CC(=O)O[C@H]1C[C@H]2CC[C@@H]3[C@@H](CC[C@]4(C)[C@H](OC(C)=O)[C@H]([N+]5(C)CCCCC5)C[C@@H]34)[C@]2(C)C[C@H]1[N+]1(C)CCCCC1	none (no result: Giardia killer, a7 integrin act, ERG-DNA inh)
CCCCCCCn1c2c(c(=N)c3c1CCC3)CCCC2	VP16 counter 5.6µM, RORgamma inh 6.3µM, a7 integrin act inconclusive
S=C(NCCc1ccccc1)Nc1ccc(Nc2ccccc2)cc1	VP16 counter 13µM, RORgamma inh 5µM
CCOc1ccc(CC(=O)N2N=C(C)CC2(O)C(F)(F)F)cc1 (centres undefined)	VP16 counter 5µM, RORgamma inh 1.6µM
Oc1c(N=Nc2ccccn2)ccc2ccccc12	RORgamma inh 0.11µM
CCOC(=O)C1CCN(C(=O)CN2C(=O)COc3ccc(C(C)(C)C)cc32)CC1	a7 integrin act inconclusive
CC1=NN(C(N)=S)C(=O)C1N=Nc1ccccc1C(=O)O (centres undefined)	none
C[C@H](NC(=O)c1nc[nH]c1C(=O)NC(c1ccccc1)c1ccccc1)C(=O)OC(C)(C)C	VP16 counter 4.5µM, RORgamma inh 2.5µM
Cc1ccc(Oc2nc(CN3CCOCC3)nc3sc4c(c23)CCC(C)C4)cc1 (centres undefined)	VP16 counter inconclusive, RORgamma inh inconclusive
Cc1ccnc(N/C=C/C(=O)c2ccc(Br)cc2)c1	VP16 counter inconclusive, RORgamma inh inconclusive
COc1ccc(/C=N/N2CCN(c3ccc(Cl)cc3)CC2)cc1	none
Nc1nc(Nc2ccc(Cl)cc2)nc2ccccc12	VP16 counter inconclusive, Giardia killer inconclusive
CCOC(=O)C1CCN(C(=S)Nc2ccc(Cl)cc2C)CC1	VP16 counter inconclusive, RORgamma inh 14µM
Cc1ccc(/C=C/C(=O)c2ccc(O)cc2)cc1	VP16 counter 7.1µM, Giardia killer inconclusive, RORgamma inh 2µM
Cc1ccnc(Nc2nc3ccccc3o2)n1	VP16 counter 7.94µM, Giardia killer inconclusive, RORgamma inh 4.47µM
C=CCOc1c(CNc2nccs2)cccc1OCC	VP16 counter inconclusive, RORgamma inh 11µM
CC(=O)[C@H]1[C@@H]2C(=O)N(c3cccc(Cl)c3)C(=O)[C@@H]2[C@H]2c3ccccc3C=CN21	none
Cc1nnc(NC(=O)CSc2ncc(-c3ccccc3)[nH]2)s1	none
Cc1ccc(NC(=O)c2cc(C(C)(C)C)nn2Cc2ccccc2)cc1	none
Cc1cc(C)c2ccc(NN)nc2c1O	VP16 counter 10µM, RORgamma inh 6.3µM
Cn1c(O)c(N=NC(=O)c2cccc(S(=O)(=O)N3CCCCC3)c2)c2ccccc21	none
O=C(CNC(=O)C1CCCCC1)OCC(=O)c1ccc2c(c1)CCC2	none (no result: VP16 counter, RORgamma inh, a7 integrin act, ERG-DNA inh)
O=C(NC(=S)NCc1ccccc1)c1ccccc1Br	VP16 counter 10µM, RORgamma inh 8.9µM
O=C(NC(NC(=S)Nc1cccc(C(=O)O)c1)C(Cl)(Cl)Cl)OCc1ccccc1 (centres undefined)	none
COc1ccccc1-n1c(-c2ccccc2)n[nH]c1=S	VP16 counter inconclusive, RORgamma inh 7.1µM
Cc1nn(Cc2c(Cl)cccc2Cl)c(C)c1N	none
CCC/C=N/NC(=O)c1ccccc1O	RORgamma inh 10µM, a7 integrin act inconclusive
COC(=O)c1ccc(C(NC(=O)OCc2ccccc2)/C(C)=C/[C@@H](C)C(=O)NCc2cc(F)cc(F)c2)cc1 (some centres undefined)	none (no result: Giardia killer, a7 integrin act, ERG-DNA inh)

Assay outcomes from PubChem.
